# According to PubChem BioAssay AID1053115 (Broad Institute, 2014):
# Results with a measured potency or affinity are listed apart. Activity calls are given as the source filed them.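 How the source made its calls: active means cytotoxic compounds whose fitted half-maximal concentration is at most twice the top valid tested dose; inconclusive means flat curve showing 30 to 70% signal loss, or poor fit; inactive means the rest.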
# Assay: A549 cell cytotoxicity, dose response, cytotoxicity control, 24 h, CellTiter-Glo luminescence, cherry-picks (AID 1053115)
# Conditions: A549 viability, CellTiter-Glo ATP luminescence; series mostly up to 30 µM; activity change, negative = cytotoxicity: at the top concentration
row,Structure (SMILES),"activity change, negative = cytotoxicity"
1,CO[C@H]1CN(C)C(=O)c2ccc(NC(=O)c3ccc(F)cc3)cc2OC[C@H](C)N(C(=O)c2ccc(F)cc2)C[C@@H]1C,5.66% (inactive)
2,CCCNC(=O)C[C@H]1CC[C@@H]2[C@@H](COc3ccc(NC(=O)CCC)cc3C(=O)N2C)O1,4.14% (inactive)
3,C[C@H](O)C#Cc1ccc2c(c1)O[C@@H](CN(C)Cc1ccccc1)[C@@H](C)CN([C@@H](C)CO)S2(=O)=O,3.63% (inactive)
4,C[C@H](O)C#Cc1ccc2c(c1)O[C@H](CN(C)Cc1ccccc1)[C@H](C)CN([C@H](C)CO)S2(=O)=O,5.63% (inactive)
5,CN(C)C(=O)c1ccc(-c2cccc(-c3nc(C(=O)NC4CCCC4)cc4c3[C@H](CCO)N([S@@](=O)C(C)(C)C)C4)c2)cc1,-3.79% (inactive)
6,C[C@H](CO)N1C[C@H](C)[C@H](CN(C)Cc2ccccc2)Oc2cc(C#C[C@@H](C)O)ccc2S1(=O)=O,4.46% (inactive)
7,COc1ccccc1CN1CC[C@H]2[C@H](CO)Nc3ccc(-c4ccc(C(=O)N(C)C)cc4)cc3[C@H]21,-9.71% (inactive)
8,CN1c2ccc(C#Cc3cccnc3)cc2[C@H]2[C@H](CCN2C(=O)C2CCC2)[C@@H]1CO,8.82% (inactive)
9,C[C@@H]1CN([C@@H](C)CO)S(=O)(=O)c2ccc(C#C[C@@H](C)O)cc2O[C@@H]1CN(C)Cc1ccc(-c2ccccc2)cc1,2.82% (inactive)
10,CN1c2ccc(C#Cc3cccnc3)cc2[C@H]2[C@H](CCN2C(=O)C2CCCCC2)[C@@H]1CO,5.27% (inactive)
11,CN1c2ccc(C#Cc3cccnc3)cc2[C@@H]2[C@@H](CCN2C(=O)C2CCCCC2)[C@H]1CO,-3.85% (inactive)
12,C[C@H](O)C#Cc1ccc2c(c1)O[C@@H](CN(C)Cc1ccccc1)[C@@H](C)CN([C@H](C)CO)S2(=O)=O,-7.4% (inactive)
13,Cc1noc(C)c1S(=O)(=O)Nc1ccc2c(c1)C(=O)N([C@@H](C)CO)C[C@@H](C)[C@H](CN(C)S(=O)(=O)c1cccs1)O2,-4.84% (inactive)
14,C[C@@H]1CN([C@H](C)CO)S(=O)(=O)c2ccc(C#C[C@@H](C)O)cc2O[C@H]1CN(C)Cc1ccccc1,-5.37% (inactive)
15,C[C@@H](O)C#Cc1ccc2c(c1)O[C@@H](CN(C)Cc1cccnc1)[C@@H](C)CN([C@@H](C)CO)S2(=O)=O,12.4% (inactive)
16,COc1ccccc1CN1CC[C@@H]2[C@@H](CO)Nc3ccc(-c4ccc(C(=O)N(C)C)cc4)cc3[C@@H]21,1.95% (inactive)
17,C[C@@H](O)C#Cc1ccc2c(c1)O[C@H](CN(C)Cc1ccccc1)[C@@H](C)CN([C@@H](C)CO)S2(=O)=O,18.7% (inactive)
18,C[C@@H](O)C#Cc1ccc2c(c1)O[C@@H](CN(C)Cc1ccncc1)[C@@H](C)CN([C@@H](C)CO)S2(=O)=O,11.4% (inactive)
19,C[C@@H]1CN([C@@H](C)CO)S(=O)(=O)c2ccc(C#C[C@@H](C)O)cc2O[C@H]1CN(C)Cc1ccccc1,-0.87% (inactive)
20,CN1c2ccc(C#Cc3cccnc3)cc2[C@@H]2[C@@H](CCN2C(=O)C2CCC2)[C@H]1CO,-5.53% (inactive)
21,C[C@@H]1CN([C@@H](C)CO)S(=O)(=O)c2ccc(C#C[C@@H](C)O)cc2O[C@@H]1CN(C)Cc1ccccc1,-0.41% (inactive)
22,CN1c2ccc(C#Cc3cccnc3)cc2[C@@H]2[C@@H](CCN2C(=O)C2CCC2)[C@@H]1CO,3.96% (inactive)
